Measured values as given in the supplement of paper PMC10849652.
About 7,900 targets were measured; listed, in parts, are those with a hit and a random draw of the rest. About 0.6% of all pairs of compound and target were hits.

Key:
Assay in all cases: log2 fold change, soluble protein after heating vs DMSO (PISA); higher = thermal stabilisation; K562 cells, 10 uM, 30 min; active = over 0.2 and 3.5 SD of the protein, either way, in both replicates (recomputed)
[1] = compound: CS(=O)(=O)c1ccc(-c2cnc(N)c(C(=O)Nc3ccccc3)n2)cc1
Outline: (§1)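 For each measurement, 10 μM compound was applied for 30 min to K562 cells at 2×10^6 cells/mL. Aliquots were heated for 3 min across 48°C-58°C, pooled, and extracted in PBS with 0.5% NP-40 at 4°C; the supernatant after 21,000xg for 90 min was soluble protein. This was quantified by TMTpro 16plex LC-MS/MS with channel sums equalised, and thermal stability was reported relative to control samples from duplicates, on a log2 fold-change scale.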

crizotinib = compound: C[C@@H](Oc1cc(-c2cnn(C3CCNCC3)c2)cnc1N)c1c(Cl)ccc(F)c1Cl [crizotinib]
Outline: as §1

[2] = compound: C[C@@H]1COCCN1C2=NC(=NC(=C2)C3(CC3)S(=O)(=O)C)C4=C5C=CNC5=CC=C4
Outline: as §1

[3] = compound: C[C@H](C1=CC=C(C=C1)C(=O)NC2=C3C=CNC3=NC=C2)N
Outline: as §1

duvelisib = compound: C[C@H](Nc1ncnc2nc[nH]c12)c1cc2cccc(Cl)c2c(=O)n1-c1ccccc1 [duvelisib]
Outline: as §1

gandotinib = compound: Cc1cc(Nc2cc(CN3CCOCC3)c3nc(C)c(Cc4ccc(Cl)cc4F)n3n2)n[nH]1 [gandotinib]
Outline: as §1

tozasertib = compound: Cc1cc(Nc2cc(N3CCN(C)CC3)nc(Sc3ccc(NC(=O)C4CC4)cc3)n2)n[nH]1 [tozasertib]
Outline: as §1

[4] = compound: Cc1cc(SCc2sc(-c3ccc(C(F)(F)F)cc3)nc2C)ccc1OCC(=O)O
Outline: as §1

doramapimod = compound: Cc1ccc(-n2nc(C(C)(C)C)cc2NC(=O)Nc2ccc(OCCN3CCOCC3)c3ccccc23)cc1 [doramapimod]
Outline: as §1

ispinesib = compound: Cc1ccc(C(=O)N(CCCN)[C@@H](c2nc3cc(Cl)ccc3c(=O)n2Cc2ccccc2)C(C)C)cc1 [ispinesib]
Outline: as §1

Measured: log2 fold change

ALDH18A1 (UniProt P54886)
inactive: [1] -0.281 | crizotinib 0.08 | [2] -0.13 | [3] -0.036 | duvelisib -0.255 | gandotinib -0.323 | tozasertib 0.024 | [4] 0.032 | doramapimod -0.146 | ispinesib 0.164

AKR1C3 (UniProt P42330)
Chain of UniProt P42330 (P42330 whole entry, looked up): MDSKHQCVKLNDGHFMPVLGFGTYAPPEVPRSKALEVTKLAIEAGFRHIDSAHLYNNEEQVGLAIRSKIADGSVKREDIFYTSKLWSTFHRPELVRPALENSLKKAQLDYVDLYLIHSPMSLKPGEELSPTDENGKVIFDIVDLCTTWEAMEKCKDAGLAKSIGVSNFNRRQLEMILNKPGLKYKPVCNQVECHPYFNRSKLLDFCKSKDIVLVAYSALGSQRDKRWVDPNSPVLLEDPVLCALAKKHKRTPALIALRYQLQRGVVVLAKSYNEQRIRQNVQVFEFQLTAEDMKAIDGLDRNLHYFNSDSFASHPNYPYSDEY
inactive: [1] -0.101 | crizotinib 0.028 | [2] -0.009 | [3] -0.035 | duvelisib 0.23 | gandotinib 0.005 | tozasertib -0.059 | [4] 0.078 | doramapimod -0.012 | ispinesib 0.371

ATG9A (UniProt Q7Z3C6)
active: ispinesib -0.239
inactive: [1] 0.074 | crizotinib -0.11 | [2] 0.036 | [3] 0.036 | duvelisib 0.042 | gandotinib -0.062 | tozasertib 0.012 | [4] 0.069 | doramapimod -0.016

ATP5ME (UniProt P56385)
Chain of UniProt P56385 (P56385 whole entry, looked up): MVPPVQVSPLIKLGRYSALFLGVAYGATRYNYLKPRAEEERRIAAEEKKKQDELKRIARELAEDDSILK
inactive: [1] -0.016 | crizotinib 0.101 | [2] 0.102 | [3] -0.046 | duvelisib 0 | gandotinib 0.001 | tozasertib 0.008 | [4] -0.016 | doramapimod 0.033 | ispinesib 0.078

ACSM3 (UniProt Q53FZ2)
Chain of UniProt Q53FZ2 (Q53FZ2 whole entry, looked up): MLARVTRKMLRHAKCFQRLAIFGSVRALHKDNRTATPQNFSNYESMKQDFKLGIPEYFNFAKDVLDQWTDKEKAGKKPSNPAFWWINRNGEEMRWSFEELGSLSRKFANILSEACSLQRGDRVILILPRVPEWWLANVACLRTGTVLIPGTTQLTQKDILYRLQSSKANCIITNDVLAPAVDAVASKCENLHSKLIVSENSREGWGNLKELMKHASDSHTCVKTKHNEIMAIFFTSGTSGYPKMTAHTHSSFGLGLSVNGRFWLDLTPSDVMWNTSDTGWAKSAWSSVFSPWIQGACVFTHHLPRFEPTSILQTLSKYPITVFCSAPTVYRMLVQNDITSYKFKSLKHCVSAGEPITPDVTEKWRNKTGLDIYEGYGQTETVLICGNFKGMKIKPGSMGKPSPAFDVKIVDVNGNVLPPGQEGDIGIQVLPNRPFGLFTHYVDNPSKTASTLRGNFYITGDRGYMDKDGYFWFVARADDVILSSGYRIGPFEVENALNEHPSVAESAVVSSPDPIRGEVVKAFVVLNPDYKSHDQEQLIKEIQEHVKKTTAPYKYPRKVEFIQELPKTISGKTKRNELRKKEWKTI
inactive: [1] -0.001 | crizotinib -0.002 | [2] 0.027 | [3] -0.095 | duvelisib -0.131 | gandotinib -0.037 | tozasertib -0.001 | [4] 0.049 | doramapimod 0.023 | ispinesib 0.226

ALDH9A1 isoform 3 (UniProt P49189)
inactive: [1] -0.002 | crizotinib -0.002 | [2] 0.027 | [3] -0.042 | duvelisib 0.015 | gandotinib 0.063 | tozasertib -0.024 | [4] -0.002 | doramapimod -0.004 | ispinesib 0.006

ALKBH5 (UniProt Q6P6C2)
inactive: [1] 0.048 | crizotinib 0.032 | [2] -0.11 | [3] 0.013 | duvelisib 0.012 | gandotinib 0.267 | tozasertib -0.167 | [4] -0.055 | doramapimod -0.01 | ispinesib 0.007

BRAP (UniProt Q7Z569)
inactive: [1] 0.027 | crizotinib -0.205 | [2] 0.008 | [3] -0.01 | duvelisib -0.046 | gandotinib -0.024 | tozasertib 0.072 | [4] 0.093 | doramapimod 0.081 | ispinesib -0.089

ASNS (UniProt P08243)
inactive: [1] 0.003 | crizotinib -0.015 | [2] 0.044 | [3] -0.045 | duvelisib 0.025 | gandotinib 0.002 | tozasertib -0.018 | [4] -0.016 | doramapimod -0.026 | ispinesib 0.031

BMP2K (UniProt Q9NSY1)
inactive: [1] 0.136 | [2] 0 | duvelisib -0.078 | gandotinib 0.319 | tozasertib 0.318 | [4] -0.051 | doramapimod 0.024 | ispinesib -0.017
active: crizotinib 0.411 | [3] 0.402

ALG5 (UniProt Q9Y673)
inactive: [1] 0.005 | crizotinib -0.045 | [2] 0.06 | [3] -0.065 | duvelisib 0.11 | gandotinib -0.084 | tozasertib -0.046 | [4] 0.045 | doramapimod -0.032 | ispinesib 0.001

ANKRD29 (UniProt Q8N6D5)
inactive: [1] 0.125 | crizotinib 0.019 | [2] 0.042 | [3] -0.043 | duvelisib 0.139 | gandotinib 0.185 | tozasertib -0.072 | [4] 0.017 | doramapimod 0.097 | ispinesib -0.055

ATP6V0A2 (UniProt Q9Y487)
Chain of UniProt Q9Y487 (Q9Y487 whole entry, looked up): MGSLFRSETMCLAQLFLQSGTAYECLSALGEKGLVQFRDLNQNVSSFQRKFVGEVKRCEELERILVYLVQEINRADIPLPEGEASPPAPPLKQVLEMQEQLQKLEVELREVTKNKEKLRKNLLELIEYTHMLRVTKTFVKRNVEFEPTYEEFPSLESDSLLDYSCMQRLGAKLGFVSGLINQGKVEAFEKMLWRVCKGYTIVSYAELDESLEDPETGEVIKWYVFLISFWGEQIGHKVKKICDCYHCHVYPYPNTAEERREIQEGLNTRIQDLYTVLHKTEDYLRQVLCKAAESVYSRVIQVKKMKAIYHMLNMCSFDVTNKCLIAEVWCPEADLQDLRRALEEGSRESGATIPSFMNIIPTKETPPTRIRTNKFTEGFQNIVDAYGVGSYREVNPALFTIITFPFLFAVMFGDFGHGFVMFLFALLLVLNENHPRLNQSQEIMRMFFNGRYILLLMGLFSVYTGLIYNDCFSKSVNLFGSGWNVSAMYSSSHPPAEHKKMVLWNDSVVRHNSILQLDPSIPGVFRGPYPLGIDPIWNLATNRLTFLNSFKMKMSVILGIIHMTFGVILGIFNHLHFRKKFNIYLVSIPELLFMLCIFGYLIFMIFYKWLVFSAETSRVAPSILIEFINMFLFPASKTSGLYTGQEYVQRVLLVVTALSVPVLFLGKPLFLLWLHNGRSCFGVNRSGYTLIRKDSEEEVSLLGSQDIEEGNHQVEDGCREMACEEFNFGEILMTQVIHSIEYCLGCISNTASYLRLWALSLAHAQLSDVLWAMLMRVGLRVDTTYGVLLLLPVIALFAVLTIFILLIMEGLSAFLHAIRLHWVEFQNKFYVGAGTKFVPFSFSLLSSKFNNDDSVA
inactive: [1] -0.002 | crizotinib -0.197 | [2] -0.048 | [3] 0.07 | duvelisib -0.062 | gandotinib -0.006 | tozasertib 0.014 | [4] 0.064 | doramapimod 0.09 | ispinesib -0.18

BRD8 (UniProt Q9H0E9)
inactive: [1] 0 | crizotinib -0.021 | [2] 0.018 | [3] 0.06 | duvelisib -0.009 | gandotinib -0.013 | tozasertib 0.046 | [4] -0.054 | doramapimod 0.023 | ispinesib -0.022

ATP2A3 isoform 2 (UniProt Q93084)
inactive: [1] -0.003 | crizotinib 0.084 | [2] -0.048 | [3] -0.022 | duvelisib 0.025 | gandotinib -0.068 | tozasertib -0.036 | [4] -0.025 | doramapimod -0.023 | ispinesib -0.091

AMFR (UniProt Q9UKV5)
active: ispinesib -0.331
inactive: [1] -0.008 | crizotinib -0.04 | [2] 0.018 | [3] -0.034 | duvelisib 0.028 | gandotinib 0.012 | tozasertib -0.029 | [4] 0.071 | doramapimod 0.057

ARFGAP1 (UniProt Q8N6T3)
inactive: [1] 0.009 | crizotinib 0.094 | [2] 0.048 | [3] -0.016 | duvelisib -0.011 | gandotinib -0.038 | tozasertib 0.138 | [4] 0.047 | doramapimod -0.13 | ispinesib 0.008

AGPAT5 (UniProt Q9NUQ2)
inactive: [1] 0.035 | crizotinib -0.117 | [2] 0.151 | [3] -0.014 | duvelisib 0.065 | gandotinib -0.09 | tozasertib 0.002 | [4] -0.029 | doramapimod 0.001 | ispinesib -0.145

AKAP8L (UniProt Q9ULX6)
inactive: [1] -0.036 | crizotinib -0.049 | [2] -0.066 | [3] -0.1 | duvelisib -0.03 | gandotinib -0.007 | tozasertib 0.039 | [4] 0.092 | doramapimod 0.047 | ispinesib -0.102

AKT2 (UniProt P31751)
Chain of UniProt P31751 (P31751 whole entry, looked up): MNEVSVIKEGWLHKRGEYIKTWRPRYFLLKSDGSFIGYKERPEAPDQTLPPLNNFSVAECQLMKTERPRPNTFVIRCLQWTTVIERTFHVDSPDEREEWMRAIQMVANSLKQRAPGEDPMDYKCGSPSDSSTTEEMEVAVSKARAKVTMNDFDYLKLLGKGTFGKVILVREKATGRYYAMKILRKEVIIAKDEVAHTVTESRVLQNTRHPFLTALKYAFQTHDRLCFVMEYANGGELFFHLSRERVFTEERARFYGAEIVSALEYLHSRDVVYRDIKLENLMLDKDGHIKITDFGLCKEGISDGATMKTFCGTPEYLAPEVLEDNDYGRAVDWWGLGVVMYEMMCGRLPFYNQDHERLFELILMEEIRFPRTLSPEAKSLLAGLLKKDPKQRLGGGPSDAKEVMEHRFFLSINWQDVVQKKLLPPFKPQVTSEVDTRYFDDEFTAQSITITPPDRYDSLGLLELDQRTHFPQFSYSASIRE
inactive: [1] 0.035 | crizotinib -0.18 | [2] -0.211 | [3] 0.051 | duvelisib 0.039 | gandotinib -0.233 | tozasertib -0.075 | [4] 0.113 | doramapimod 0.015 | ispinesib -0.083

ATAD1 (UniProt Q8NBU5)
Chain of UniProt Q8NBU5 (Q8NBU5 whole entry, looked up): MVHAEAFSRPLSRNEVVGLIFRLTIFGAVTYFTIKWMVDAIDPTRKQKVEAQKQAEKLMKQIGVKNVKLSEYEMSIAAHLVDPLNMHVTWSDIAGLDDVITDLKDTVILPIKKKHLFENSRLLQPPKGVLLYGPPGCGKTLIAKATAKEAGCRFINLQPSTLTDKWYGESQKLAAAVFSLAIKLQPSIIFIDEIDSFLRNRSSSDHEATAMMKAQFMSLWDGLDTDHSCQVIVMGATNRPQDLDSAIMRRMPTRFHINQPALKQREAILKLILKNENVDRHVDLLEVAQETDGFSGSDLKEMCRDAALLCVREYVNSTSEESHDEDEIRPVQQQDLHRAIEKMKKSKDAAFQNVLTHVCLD
inactive: [1] 0.004 | crizotinib 0.021 | [2] -0.013 | [3] 0.074 | duvelisib -0.032 | gandotinib 0.144 | tozasertib -0.013 | [4] 0.113 | doramapimod -0.003 | ispinesib -0.063

BCCIP (UniProt Q9P287)
Chain of UniProt Q9P287 (Q9P287 whole entry, looked up): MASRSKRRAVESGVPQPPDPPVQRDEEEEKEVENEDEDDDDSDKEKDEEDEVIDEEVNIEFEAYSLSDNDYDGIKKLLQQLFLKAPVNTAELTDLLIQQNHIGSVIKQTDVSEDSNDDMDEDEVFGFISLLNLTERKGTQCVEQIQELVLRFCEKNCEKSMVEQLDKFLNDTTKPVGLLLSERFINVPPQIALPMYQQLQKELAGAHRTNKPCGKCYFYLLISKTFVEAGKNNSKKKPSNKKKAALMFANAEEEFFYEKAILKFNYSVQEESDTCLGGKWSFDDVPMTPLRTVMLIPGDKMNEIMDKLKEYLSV
inactive: [1] -0.015 | crizotinib -0.02 | [2] -0.044 | [3] 0.074 | duvelisib -0.03 | gandotinib -0.093 | tozasertib -0.005 | [4] 0.037 | doramapimod 0.01 | ispinesib 0.001

ATAD3B (UniProt Q5T9A4)
active: ispinesib -0.544
inactive: [1] 0.009 | crizotinib -0.171 | [2] -0.112 | [3] 0.191 | duvelisib -0.05 | gandotinib 0.033 | tozasertib 0.034 | [4] 0.105 | doramapimod 0.137

ATP9B (UniProt O43861)
inactive: [1] 0.281 | crizotinib -0.033 | [2] -0.066 | [3] -0.098 | duvelisib 0.029 | gandotinib -0.053 | tozasertib 0.004 | [4] 0 | doramapimod 0.015 | ispinesib -0.208

ARFGEF1 (UniProt Q9Y6D6)
inactive: [1] 0.03 | crizotinib -0.135 | [2] 0.022 | [3] 0.052 | duvelisib 0.021 | gandotinib -0.014 | tozasertib 0.049 | [4] 0.004 | doramapimod 0.067 | ispinesib -0.024

ALDH1B1 (UniProt P30837)
inactive: [1] 0.054 | crizotinib -0.067 | [2] 0.12 | [3] -0.068 | duvelisib 0.021 | gandotinib -0.025 | tozasertib -0.011 | [4] 0.008 | doramapimod -0.006 | ispinesib 0.019

ACSL1 (UniProt P33121)
Chain of UniProt P33121 (P33121 whole entry, looked up): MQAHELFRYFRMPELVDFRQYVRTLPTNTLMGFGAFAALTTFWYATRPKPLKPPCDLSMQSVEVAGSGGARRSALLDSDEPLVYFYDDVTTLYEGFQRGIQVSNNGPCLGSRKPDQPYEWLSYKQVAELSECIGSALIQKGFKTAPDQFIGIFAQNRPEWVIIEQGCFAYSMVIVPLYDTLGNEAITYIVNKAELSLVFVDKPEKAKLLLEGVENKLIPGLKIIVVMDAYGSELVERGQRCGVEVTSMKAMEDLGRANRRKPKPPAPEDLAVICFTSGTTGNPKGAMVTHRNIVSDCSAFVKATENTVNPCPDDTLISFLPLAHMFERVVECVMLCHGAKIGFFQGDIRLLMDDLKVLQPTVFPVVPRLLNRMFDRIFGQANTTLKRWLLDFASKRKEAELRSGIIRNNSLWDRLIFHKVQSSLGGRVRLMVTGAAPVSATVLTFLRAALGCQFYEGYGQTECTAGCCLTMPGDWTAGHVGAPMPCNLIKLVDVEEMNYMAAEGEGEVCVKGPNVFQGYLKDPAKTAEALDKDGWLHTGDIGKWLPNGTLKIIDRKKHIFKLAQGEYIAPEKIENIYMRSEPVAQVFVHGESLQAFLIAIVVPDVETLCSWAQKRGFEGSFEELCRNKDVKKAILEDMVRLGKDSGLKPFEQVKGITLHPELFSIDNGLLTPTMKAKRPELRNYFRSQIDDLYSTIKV
inactive: [1] 0.012 | crizotinib -0.091 | [2] 0.017 | [3] -0.024 | duvelisib 0.056 | gandotinib 0.008 | tozasertib -0.028 | [4] 0 | doramapimod -0.003
active: ispinesib -0.246

ARGLU1 (UniProt Q9NWB6)
Chain of UniProt Q9NWB6 (Q9NWB6 whole entry, looked up): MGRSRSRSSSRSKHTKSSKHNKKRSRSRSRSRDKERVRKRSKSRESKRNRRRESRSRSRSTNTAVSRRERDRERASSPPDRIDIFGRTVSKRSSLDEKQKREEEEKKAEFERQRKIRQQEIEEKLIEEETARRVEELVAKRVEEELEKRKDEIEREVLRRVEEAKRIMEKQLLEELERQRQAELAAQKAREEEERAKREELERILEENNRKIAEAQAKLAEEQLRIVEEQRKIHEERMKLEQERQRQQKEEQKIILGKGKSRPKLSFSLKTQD
inactive: [1] -0.038 | crizotinib -0.008 | [2] -0.039 | [3] -0.344 | duvelisib -0.011 | gandotinib 0.212 | tozasertib 0.037 | [4] -0.027 | doramapimod 0.047 | ispinesib 0.242

ATAD3A isoform 2 (UniProt Q9NVI7)
active: ispinesib -0.348
inactive: [1] 0.003 | crizotinib -0.191 | [2] -0.052 | [3] 0.101 | duvelisib -0.083 | gandotinib 0.032 | tozasertib 0.005 | [4] 0.075 | doramapimod 0.057

BCLAF1 (UniProt Q9NYF8)
Chain of UniProt Q9NYF8 (Q9NYF8 whole entry, looked up): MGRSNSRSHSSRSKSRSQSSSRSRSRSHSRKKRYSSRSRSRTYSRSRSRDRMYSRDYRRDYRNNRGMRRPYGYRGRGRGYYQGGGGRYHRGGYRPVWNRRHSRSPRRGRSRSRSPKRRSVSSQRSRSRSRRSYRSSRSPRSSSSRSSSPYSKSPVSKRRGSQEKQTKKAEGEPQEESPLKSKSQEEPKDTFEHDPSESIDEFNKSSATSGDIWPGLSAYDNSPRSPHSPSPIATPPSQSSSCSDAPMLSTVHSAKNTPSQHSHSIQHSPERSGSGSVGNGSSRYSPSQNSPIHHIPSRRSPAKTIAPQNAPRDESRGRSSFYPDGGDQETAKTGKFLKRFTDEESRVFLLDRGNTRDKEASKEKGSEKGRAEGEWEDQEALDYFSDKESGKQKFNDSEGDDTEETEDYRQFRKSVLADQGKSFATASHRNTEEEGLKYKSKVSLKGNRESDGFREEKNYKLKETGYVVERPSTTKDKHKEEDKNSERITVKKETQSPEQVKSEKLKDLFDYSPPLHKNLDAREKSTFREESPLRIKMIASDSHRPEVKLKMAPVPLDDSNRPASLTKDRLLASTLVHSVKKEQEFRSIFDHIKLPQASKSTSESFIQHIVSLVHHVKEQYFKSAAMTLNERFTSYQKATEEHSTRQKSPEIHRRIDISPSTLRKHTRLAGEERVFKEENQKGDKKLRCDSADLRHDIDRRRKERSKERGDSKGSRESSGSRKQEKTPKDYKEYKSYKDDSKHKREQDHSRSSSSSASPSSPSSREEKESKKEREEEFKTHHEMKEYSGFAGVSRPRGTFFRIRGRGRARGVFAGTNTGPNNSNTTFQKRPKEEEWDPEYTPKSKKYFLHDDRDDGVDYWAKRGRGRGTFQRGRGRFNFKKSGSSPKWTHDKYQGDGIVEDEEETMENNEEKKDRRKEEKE
active: [3] -0.438
inactive: [1] -0.002 | crizotinib -0.06 | [2] 0.089 | duvelisib 0.017 | gandotinib -0.021 | tozasertib 0.012 | [4] -0.01 | doramapimod 0.035 | ispinesib 0.164

BPHL (UniProt Q86WA6)
inactive: [1] 0.02 | crizotinib -0.036 | [2] 0.008 | [3] -0.059 | duvelisib 0.024 | gandotinib 0.05 | tozasertib 0.192 | [4] -0.01 | doramapimod 0.004 | ispinesib 0.01
